From PubChem BioAssay (NCI)
“And” between values parts separate entries of the source, which are not always exact repeats. Equal entries are not always repeated. About 79,000 compounds went through this panel and 15% of them were active in at least one assay; those are over-represented in the sample as a whole. Where a structure was tested more than once in an assay, its records may differ in their call. The source made the active and inactive calls. No stated cut-off is given here; in the data, active means growth inhibition above about 70%; inactive means the rest.

How the values were obtained:
[1] = NCI Yeast Anticancer Drug Screen. Data for the rad52 strain (AID 147);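 further: 0% = growth of vehicle-treated control cultures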; conditions: S. cerevisiae rad52 mutant growth inhibition, stronger effect = higher value
In short: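 The repair-mutant yeast strain was incubated with compounds, then growth was read and inhibition derived relative to vehicle.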

[2] = NCI Yeast Anticancer Drug Screen. Data for the wt1 strain (AID 149);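 further: 0% = growth of vehicle-treated wt1 cultures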; conditions: S. cerevisiae wt1 strain (SPY 50644) growth inhibition, stronger effect = higher value
In short: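 Readout: yeast growth inhibition, normalised to vehicle controls, in the wt1 strain exposed to test compounds.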

[3] = NCI Yeast Anticancer Drug Screen. Data for the rad50EPP+ strain (AID 151);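 further: 0% = growth of vehicle-treated control cultures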; conditions: S. cerevisiae rad50 mutant strain, stronger effect = higher value
In short: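 Vehicle-normalised growth inhibition; rad50EPP+ yeast strain, altered in DNA damage repair, compound-treated.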

[4] = NCI Yeast Anticancer Drug Screen. Data for the mgt1 strain (AID 153); conditions: S. cerevisiae mgt1 mutant growth inhibition, stronger effect = higher value
In short: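 Vehicle-normalized growth inhibition is determined in mgt1 yeast, a strain selected for a defined alteration in DNA repair or cell cycle control.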

[5] = NCI Yeast Anticancer Drug Screen. Data for the rad50 strain (AID 155);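 further: 0% = growth of vehicle-only cultures of the same strain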; conditions: S. cerevisiae rad50 strain growth inhibition, stronger effect = higher value
In short: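 Compounds were tested on a yeast strain with an engineered DNA damage repair alteration; the reported value is growth inhibition normalised to vehicle treatment.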

[6] = NCI Yeast Anticancer Drug Screen. Data for the mec2-1 strain (AID 157); conditions: S. cerevisiae mec2-1 strain, stronger effect = higher value
In short: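 Mutant yeast (mec2-1) grown with compound; growth inhibition relative to vehicle control reported.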

[7] = NCI Yeast Anticancer Drug Screen. Data for the rad14 strain (AID 159);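 further: 0% = growth of vehicle-treated control cultures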; conditions: S. cerevisiae rad14 strain growth inhibition, stronger effect = higher value
In short: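 Compound-treated yeast with a defined DNA-repair lesion; growth inhibition normalised to vehicle-treated cultures.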

[8] = NCI Yeast Anticancer Drug Screen. Data for the sgs1 mgt1 strain (AID 161);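 further: 0% = growth of cultures given vehicle only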; conditions: S. cerevisiae sgs1 mgt1 strain, stronger effect = higher value
In short: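 Compounds are added to genetically altered yeast, and growth is compared with cultures given vehicle alone to give percent inhibition.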

[9] = NCI Yeast Anticancer Drug Screen. Data for the CLN2oe strain (AID 163);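 further: 0% = growth of vehicle-only control cultures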; conditions: S. cerevisiae CLN2oe strain, stronger effect = higher value
In short: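 Compounds are applied to yeast harbouring a defined cell-cycle control change; reduced growth compared with vehicle-treated controls gives the value.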

[10] = NCI Yeast Anticancer Drug Screen. Data for the cln2 rad14 strain (AID 165);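 further: 0% = growth equal to vehicle treated cultures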; conditions: S. cerevisiae cln2 rad14 strain, stronger effect = higher value
In short: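 Readout is yeast growth inhibition versus vehicle-treated controls, using a strain with cln2 and rad14 alterations exposed to compound.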

[11] = NCI Yeast Anticancer Drug Screen. Data for the bub3 strain (AID 167); conditions: S. cerevisiae bub3 mutant strain, stronger effect = higher value
In short: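 Growth of a checkpoint-deficient yeast mutant is measured after compound exposure. Values represent inhibition relative to vehicle.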

[12] = NCI Yeast Anticancer Drug Screen. Data for the wt2 strain (AID 169);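 further: 0% = growth of vehicle-treated yeast cultures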; conditions: S. cerevisiae wt2 strain growth inhibition, stronger effect = higher value
In short: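 Against vehicle-treated controls, the growth of yeast exposed to each compound was compared, and the inhibition was recorded.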

[13] = NCI Yeast Anticancer Drug Screen. Data for the mlh1 strain (AID 171);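 further: 0% = growth of vehicle-treated control cultures of the same strain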; conditions: S. cerevisiae mlh1 strain growth inhibition, stronger effect = higher value
In short: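 Measured: yeast growth. Reference: vehicle-treated controls. Organism: strain with a defined alteration affecting DNA damage repair or cell cycle control, treated with compound.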

[14] = NCI Yeast Anticancer Drug Screen. Data for the sgs1 strain (AID 173);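 further: 0% = growth of vehicle-only control cultures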; conditions: S. cerevisiae sgs1 mutant, stronger effect = higher value
In short: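 Each compound was added to cultures of the altered yeast strain. Growth was recorded, and inhibition was derived by comparison with vehicle controls.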

[15] = NCI Yeast Anticancer Drug Screen. Data for the rad18 strain (AID 177); conditions: S. cerevisiae rad18 mutant growth inhibition, stronger effect = higher value
In short: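 Vehicle-treated cultures served as the baseline for scoring compound-induced growth inhibition in DNA-repair-mutant yeast.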

[16] = NCI Yeast Anticancer Drug Screen. Data for the mlh1 rad18 strain (AID 175); conditions: S. cerevisiae mlh1 rad18 strain growth inhibition, stronger effect = higher value
In short: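 Genetically defined yeast (DNA repair-deficient) exposed to compounds; growth inhibition determined relative to vehicle.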

[17] = at 5.0 µM (retest, dose inferred, filed as 0.5)
[18] = at 50.0 µM (retest, dose inferred, filed as 5.0)

Measured: growth inhibition

c1ccc(-c2cnc3ccccc3c2)cc1
70.1% (active) and 62.7% (inactive): [5]; at 50.0 µM
inactive: [1]; at 1.2 µM 0% | [1]; at 3.7 µM 3% | [1]; at 11.0 µM 0% | [1]; at 33.0 µM 28% | [2]; at 1.2 µM -7% | [2]; at 3.7 µM -8% | [2]; at 11.0 µM -12% | [2]; at 33.0 µM -12% | [3]; at 1.2 µM 7% | [3]; at 3.7 µM 14% | [3]; at 11.0 µM 37% | [4]; at 1.2 µM -5% | [4]; at 3.7 µM -7% | [4]; at 11.0 µM -6% | [4]; at 33.0 µM -6% | [5]; at 1.2 µM -5% | [5]; at 3.7 µM -3% | [5]; [17] -151% and -148% | [5]; at 11.0 µM 14% | [5]; at 33.0 µM 47% | [5]; [18] 37% and 47% | [6]; at 1.2 µM 3% | [6]; at 3.7 µM -3% | [6]; [17] -52% | [6]; at 11.0 µM -12% | [6]; at 33.0 µM -3% | [6]; [18] 31% and 18% | [6]; at 50.0 µM 56.7% and 56.4% | [7]; at 1.2 µM -2% | [7]; at 3.7 µM 0% | [7]; at 11.0 µM -1% | [7]; at 33.0 µM 18% | [8]; [17] -68% and -66% | [8]; [18] 36% and 47% | [8]; at 50.0 µM 62% and 49.7% | [9]; at 1.2 µM -6% | [9]; at 3.7 µM -7% | [9]; at 11.0 µM -1% | [9]; at 33.0 µM 6% | [10]; [17] -68% and -62% | [10]; [18] -49% and -39% | [10]; at 50.0 µM -14.5% and -17.3% | [11]; at 1.2 µM -6% | [11]; at 3.7 µM 0% | [11]; [17] -51% and -54% | [11]; at 11.0 µM 10% | [11]; at 33.0 µM 30% | [11]; [18] 18% and 54% | [11]; at 50.0 µM 46.5% and 63.5% | [12]; at 1.2 µM -4% | [12]; at 3.7 µM -3% | [12]; at 11.0 µM -5% | [12]; at 33.0 µM -6% | [13]; at 1.2 µM 2% | [13]; at 3.7 µM -9% | [13]; at 11.0 µM -7% | [13]; at 33.0 µM -9% | [14]; at 1.2 µM -3% | [14]; at 3.7 µM -5% | [14]; at 11.0 µM -11% | [14]; at 33.0 µM 12% | [15]; at 1.2 µM -2% | [15]; at 3.7 µM -3% | [15]; at 11.0 µM 0% | [15]; at 33.0 µM 6%
active: [1]; at 100.0 µM 99% | [2]; at 100.0 µM 98% | [3]; at 33.0 µM 70% | [3]; at 100.0 µM 98% | [4]; at 100.0 µM 96% | [5]; at 100.0 µM 99% | [6]; at 100.0 µM 99% | [7]; at 100.0 µM 99% | [9]; at 100.0 µM 97% | [11]; at 100.0 µM 99% | [12]; at 100.0 µM 98% | [13]; at 100.0 µM 99% | [14]; at 100.0 µM 99% | [15]; at 100.0 µM 99%

Cc1ccc(N=Nc2ccc(O)c(=O)cc2)cc1
-6.6% (inactive) and 86.5% (active): [16]; at 50.0 µM
-1.5% (inactive) and 90.4% (active): [10]; at 50.0 µM
-18.2% (inactive) and 82.3% (active): [5]; at 50.0 µM
-10.6% (inactive) and 89.8% (active): [8]; at 50.0 µM
active: [1]; at 33.0 µM 89% | [1]; at 100.0 µM 93% | [2]; at 33.0 µM 78% | [2]; at 100.0 µM 91% | [3]; at 100.0 µM 87% | [4]; at 33.0 µM 86% | [4]; at 100.0 µM 91% | [5]; at 33.0 µM 83% | [5]; [18] 81% | [5]; at 100.0 µM 92% | [6]; at 33.0 µM 82% | [6]; at 100.0 µM 91% | [7]; at 33.0 µM 84% | [7]; at 100.0 µM 92% | [8]; [18] 95% | [9]; at 33.0 µM 83% | [9]; at 100.0 µM 93% | [10]; [18] 95% | [11]; at 33.0 µM 90% | [11]; [18] 91% | [11]; at 100.0 µM 92% | [12]; at 33.0 µM 87% | [12]; at 100.0 µM 94% | [13]; at 33.0 µM 83% | [13]; at 100.0 µM 90% | [14]; at 33.0 µM 85% | [14]; at 100.0 µM 93% | [16]; [18] 90% | [15]; at 33.0 µM 86% | [15]; at 100.0 µM 93%
8.6% (inactive) and 88.3% (active): [6]; at 50.0 µM
inactive: [1]; at 1.2 µM -11% | [1]; at 3.7 µM 1% | [1]; at 11.0 µM 54% | [2]; at 1.2 µM 1% | [2]; at 3.7 µM 25% | [2]; at 11.0 µM 37% | [3]; at 1.2 µM -31% | [3]; at 3.7 µM -64% | [3]; at 11.0 µM -24% | [3]; at 33.0 µM 62% | [4]; at 1.2 µM 8% | [4]; at 3.7 µM 29% | [4]; at 11.0 µM 56% | [5]; at 1.2 µM 4% | [5]; at 3.7 µM 5% | [5]; [17] 17% | [5]; at 11.0 µM 42% | [6]; at 1.2 µM -13% | [6]; at 3.7 µM -7% | [6]; [17] -2% | [6]; at 11.0 µM 26% | [6]; [18] 43% | [7]; at 1.2 µM -3% | [7]; at 3.7 µM 1% | [7]; at 11.0 µM 47% | [8]; [17] 53% | [9]; at 1.2 µM -2% | [9]; at 3.7 µM 16% | [9]; at 11.0 µM 47% | [10]; [17] 13% | [11]; at 1.2 µM -6% | [11]; at 3.7 µM 3% | [11]; [17] 6% | [11]; at 11.0 µM 49% | [12]; at 1.2 µM -4% | [12]; at 3.7 µM 21% | [12]; at 11.0 µM 48% | [13]; at 1.2 µM 3% | [13]; at 3.7 µM 5% | [13]; at 11.0 µM 47% | [14]; at 1.2 µM 7% | [14]; at 3.7 µM 28% | [14]; at 11.0 µM 57% | [16]; [17] 9% | [15]; at 1.2 µM 0% | [15]; at 3.7 µM 22% | [15]; at 11.0 µM 50%
-6.8% (inactive) and 87.5% (active): [11]; at 50.0 µM
